# Compound activity from PubChem.
# Nrf2 inh = inhibitors of Nrf2 signaling; A549 ARE-Fluc reporter, luciferase luminescence, 18-24 h; Potency, µM (series often up to 46 µM), without a hit: at the top dose activity change, negative = inhibition, usual class: inhibitors; hit rate 2.1% among 360,000; note: % is set by controls: 0 for no effect and ±100 for the full control effect; nearly all actives have a fitted effect of over 60% in size
#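 Concentration-response testing used A549 ARE_Fluc cells at 5000 cells/well. Following an 18-24 h compound incubation, viability was read by fluorescence (Ex 405/Em 525) and luciferase output by luminescence.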
# mIDH1 inhibitor = blocks human mutant IDH1 R132H enzyme. O75874. IDH1-R132H enzyme, NADPH consumption, diaphorase/resazurin fluorescence. Potency, µM (doses to about 76.6 µM), for inactives: at the highest dose activity change, negative = inhibition, most hits filed as inhibitors. hit rate 0.093% among 390,000. AID 602179; note: % is set by controls: 0 for no effect and ±100 for the full control effect; nearly all actives have a fitted effect of over 65% in size
# Target sequence (O75874 whole entry R132H, stated change not applied): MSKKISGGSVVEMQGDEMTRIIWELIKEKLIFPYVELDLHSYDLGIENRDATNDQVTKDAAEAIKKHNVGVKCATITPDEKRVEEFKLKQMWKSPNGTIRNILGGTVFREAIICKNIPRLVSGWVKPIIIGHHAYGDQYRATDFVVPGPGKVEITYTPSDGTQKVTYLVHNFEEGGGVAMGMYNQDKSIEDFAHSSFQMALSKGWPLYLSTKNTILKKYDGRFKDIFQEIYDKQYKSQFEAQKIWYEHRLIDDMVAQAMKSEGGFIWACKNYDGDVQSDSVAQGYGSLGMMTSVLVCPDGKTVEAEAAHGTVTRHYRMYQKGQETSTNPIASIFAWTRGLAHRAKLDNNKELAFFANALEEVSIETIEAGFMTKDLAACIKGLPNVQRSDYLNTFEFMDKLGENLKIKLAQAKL
#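 IDH1-R132H (0.5 ug/mL dispensed) in pH 7.5 Tris buffer was preincubated 30 min with compound, then given a substrate mix of 0.016 mM NADPH and 2 mM alpha-KG for 80 min at room temperature; remaining NADPH was read by diaphorase/resazurin fluorescence.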
# ELG1 repair inh = ELG1-dependent DNA repair inhibition | AID 504467 | HEK293T ELG1-luciferase reporter, luminescence, 16 h; DNA damage induced by 5-fluorouridine | Potency, µM (top dose mostly 46.1 µM), without a hit: at the top dose activity change, negative = inhibition, actives largely listed as inhibitors | hit rate 2.3% among 330,000; note: % is set by controls: 0 for no effect and ±100 for the full control effect; nearly all actives have a fitted effect of over 55% in size
#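 Luminescence from the luciferase reporter, measured 30 min after ONE-Glo reagent at room temperature, was the read-out. Beforehand, 2,000 cells per well were exposed for 16 hr at 37 °C to 5-fluorouridine together with compound or vehicle.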
# A549 tox = A549 cytotoxicity, counter-screen for Nrf2 inhibitors; A549 ARE-Fluc cells, CellTiter-Fluor viability, 18-24 h; Potency, µM (series often up to 46 µM), without a hit: top-dose activity change, negative = cytotoxicity, actives largely listed as inhibitors; hit rate 0.16% among 390,000; note: % is set by controls: 0 for no effect and ±100 for the full control effect
#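 A549 ARE-Fluc cells in 5% FBS OPTI-MEM, 5000 cells/well, rested 2 h then exposed to compounds in concentration-response for 18-24 h at 37 °C. Viability by CellTiter-Fluor fluorescence (Ex 405/Em 525) after 30 min; luciferase luminescence (BugLite, 15 min, RT) read afterwards.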
# Nrf2 activator = activators of Nrf2 (ARE) signaling; hit rate 0.31% among 410,000; Potency, µM (titrated, usually from 46.1 µM), inactives show top-dose activation, most hits filed as activators; AREc32 ARE-luciferase reporter (MCF7-derived line), luminescence, 24 h; note: % of control where 0% means no effect; nearly all actives have a fitted effect of over 65% in size
#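 Nrf2 activation is followed as ARE-luciferase induction in the AREc32 line after one day of compound treatment; luminescence is read with Steady-Glo.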
# * marks the source's active call; other numbers are inactive results; ? = inconclusive; nt = no result given; [ ] = dose if it differs, or a comment. Hits are enriched below; roughly 3.8% of the tested compounds scored in any of these assays. Calls come from the whole dose curve; as a rule, active = well fitted curve in the direction sought with a large enough effect; inconclusive = small, poorly fitted or top-dose-only effect, or another doubt; inactive = no such curve, though single readings can be large; an effect the other way counts as inactive or inconclusive. Potency is the fitted concentration of half-maximal effect.
SMILES,Nrf2 inh,mIDH1 inhibitor,ELG1 repair inh,A549 tox,Nrf2 activator
CCOc1cc(-c2ccc3c(c2)OCO3)cc(=[O+]CC)c2c(C)oc(C)c12,8%,nt,nt,0%,nt
O=C(Nc1ccc(N2CCN(C(=O)c3ccc(Cl)cc3)CC2)cc1)c1ccc2c(c1)OCCO2,6.5µM*,2%,4.1µM*,-11%,0%
Cc1ccc(C)c2[nH]c(=O)c(CN(Cc3cccs3)C(=S)NCc3ccco3)cc12,-7%,-1%,16µM*,-1%,0%[9.22 µM]
Cn1nc(C(=O)N2CCN(S(=O)(=O)c3ccc(Cl)cc3)CC2)c2ccccc2c1=O,23µM*,3%,?,-8%,0%
Cc1c(Cl)cccc1NC(=S)NCCC(c1ccccc1)c1ccccc1,?,7%,?,-22%,0%
Cc1ccc(CN2C(=O)CC(c3ccc(Cl)cc3)c3c(C)nn(-c4nc(C)cc(C)n4)c32)cc1 (stereo not given),?,-11%,nt,-17%,8%
CCc1ccccc1NC(=O)N1CC(CC)Oc2ccc(Cl)cc21 (stereo not given),?,-11%,nt,2%,0%
COc1cccc(Cn2cnc3c2c(=O)n(C)c(=O)n3C)c1,13µM*,-9%,nt,-1%,-1%
OCCN(CCO)c1nc(-c2ccccc2)nc2c1oc1ccccc12,-2%,1%,23µM*,0%,-1%
O=C(c1cc([N+](=O)[O-])ccc1Cl)N1CCN(c2ccc([N+](=O)[O-])cc2)CC1,21µM*,0%,?,?,1%
COc1ccc(OCC(=O)Nc2cccc3ncccc23)cc1,nt,4%,-11%,10%,2%
CCOc1ccc(OCC)c(NC(=O)C2CCCN(S(=O)(=O)c3cc(Br)cc4c3N(C(=O)CC)CC4)C2)c1 (stereo not given),-3%,-11%,nt,-2%,0%
C=CCN(c1ccccc1)S(=O)(=O)c1cccc(C(=O)Nc2ccc(N3CCOCC3)cc2)c1,?,0%,15µM*,3%,3%
COc1ccc(OC)c(NC(=O)c2ccc(CSc3nnc(C)s3)cc2)c1,26µM*,12%,-4%,6%,0%
O=C(Nc1nccs1)c1ccc(S(=O)(=O)NCc2cccs2)cc1,-29%,7%,18µM*,0%,3%
Cc1cc2c(s1)c1cnn(Cc3cccc(C(F)(F)F)c3)c(=O)c1n2C,4%,nt,nt,2%,nt
Cc1[nH]n(C(N)=S)c(=O)c1N=Nc1cccc(C(F)(F)F)c1,?,2%,?,?,0%
O=C(Nc1ccc(N2CCN(C(=O)c3ccccc3)CC2)cc1)c1cc2ccccc2o1,nt,-2%,9.2µM*,-7%,0%
CCN(C(=O)CSc1nc2cc(C(=O)OC)ccc2c(=O)n1Cc1ccco1)c1cccc(C)c1,4%,-3%,7.3µM*,-4%,-1%
O=C(C[n+]1ccncc1)c1ccccc1,-1%,4%,?,0%,2%
Cc1ccc(S(=O)(=O)NCc2ccccc2)cc1C(=O)N(C)Cc1ccc(F)cc1,23µM*,2%,-10%,-12%,-1%
CC(C)C(=O)NC(c1cccs1)c1cc([N+](=O)[O-])c2cccnc2c1O (stereo not given),21µM*,?,-26%,?,-1%
Cc1c(Cl)cccc1-n1ncc(C(=O)Nc2ccc(F)cc2F)c1C1CCN(C(=O)OC(C)(C)C)CC1,26µM*,-6%,nt,-11%,1%
CCC(C)[C@H](NC(=O)N1CCN(c2cccc(C(F)(F)F)c2)CC1)C(=O)OC (stereo not given in full),18µM*,2%,0%,-10%,-1%
COC(=O)c1ccc(NC(=O)C2CCN(C(=O)c3cc(OC)c(OC)c(OC)c3)CC2)cc1,5%,6%,-15%,-6%,0%
SMILES,Nrf2 inh,mIDH1 inhibitor,ELG1 repair inh,A549 tox,Nrf2 activator
COc1ccc(-c2cn(-c3ccccc3)c3[n+]2CCS3)cc1,2.6µM*,5%,?,-12%,2%
CCOC(=O)c1ccc2c(c1)n(CC)c(/C=C/N(C)c1ccccc1)[n+]2CC,3.3µM*,9%,?,?,-1%
O=C(CNC(=O)c1ccc(N2CCCC2=O)cc1)Nc1ccc(F)c(F)c1F,18%,-4%,9%,3%,2%
O=C(Nc1cccc2nsnc12)c1ccc(F)cc1,?,3%,?,5%,11µM*
O=C(CSc1nc2nn(-c3ccccc3)c(=O)c-2c2n1CCCCC2)Nc1ccc(OC(F)F)cc1,?,2%,13µM*,-10%,3%
CC(C)CN1CCc2nc(N3CCN(C)CC3)ncc2C1,nt,15%,nt,-16%,5%
COc1ccc(-c2nc(CN3CCC(C(=O)NCCCOC(C)C)CC3)c(C)o2)cc1OC,7%,-7%,nt,-1%,0%
CC(O)(c1ccc(F)c(F)c1)c1nc(-c2cccc(C#N)c2)cs1 (stereo not given),nt,nt,nt,nt,0%
Cc1ccc(NC(=O)c2sc3nc[nH]c(=O)c3c2C)cc1C,nt,0%,nt,-1%,6%
O=C(Nc1ccc(OC(F)(F)F)cc1)C(Cc1ccccc1)NS(=O)(=O)c1cccc2nsnc12 (stereo not given),-20%,8%,nt,-2%,4%
Cc1ccc(-n2c(SCC(=O)N3CC(=O)Nc4ccccc43)nc3ccccc3c2=O)cc1,?,5%,18µM*,-1%,3%
O=C1CC(Cc2ccc(Cl)cc2)C(=O)N1c1ccncc1 (stereo not given),0%,2%,?,-5%,-1%
Cc1ccc(NC(=O)CSc2ncc3c(n2)-c2ccccc2N(C)S3(=O)=O)c(Cl)c1,?,6%,nt,-26%,4%
O=S1(=O)N=C(Oc2ccccc2Cl)c2ccccc21,8%[65.3 µM],nt,nt,0%[65.3 µM],nt
CC(O)CNc1nc2c(c(=O)n(C)c(=O)n2C)n1Cc1cccc(C(F)(F)F)c1 (stereo not given),-9%,5%,-29%,2%,2%
C=CCOC(=O)C(C#N)c1nc2ccccc2nc1N1CCN(Cc2ccccc2)CC1 (stereo not given),nt,4%,?,0%,0%
O=C1N/C(=N\N=C\c2cccs2)SC1Cc1cccc(Cl)c1 (stereo not given),-5%,7%,-8%,1%,1%
O=C(N/N=C/c1cccnc1)c1cc(-c2ccc(Br)cc2)nc2ccccc12,-2%,-3%,13µM*,-3%,1%
Oc1ccc(N2CCN(c3ncnc4sc5c(c34)CCC5)CC2)cc1,15µM*,1%,?,-11%,0%
Cc1ccc(CSc2nc3ccncc3n2Cc2nc(-c3ccccc3C)oc2C)cc1,-3%,3%,nt,-29%,0%
Cn1nnnc1Sc1ncnc2scc(-c3ccccc3Cl)c12,26µM*,nt,?,-4%,-2%
